# Rows were chosen to be rich in hits. Some 2.8% of all compounds tested hit in one or more screens of this group.
# DRD3 antagonist = antagonists of human D3 dopamine receptor. P35462. D3R cells, DiscoveRx beta-arrestin luminescence, antagonist mode; hits give low values. max response, negative = inhibition, %. 360,000 tested, 2.5% active; in the data active means max response below about -50%; inconclusive means no clear call, values can overlap the other calls; further: on the % scale 0 is the no-effect control and ±100 the full control effect
# Target sequence (P35462 whole entry, looked up): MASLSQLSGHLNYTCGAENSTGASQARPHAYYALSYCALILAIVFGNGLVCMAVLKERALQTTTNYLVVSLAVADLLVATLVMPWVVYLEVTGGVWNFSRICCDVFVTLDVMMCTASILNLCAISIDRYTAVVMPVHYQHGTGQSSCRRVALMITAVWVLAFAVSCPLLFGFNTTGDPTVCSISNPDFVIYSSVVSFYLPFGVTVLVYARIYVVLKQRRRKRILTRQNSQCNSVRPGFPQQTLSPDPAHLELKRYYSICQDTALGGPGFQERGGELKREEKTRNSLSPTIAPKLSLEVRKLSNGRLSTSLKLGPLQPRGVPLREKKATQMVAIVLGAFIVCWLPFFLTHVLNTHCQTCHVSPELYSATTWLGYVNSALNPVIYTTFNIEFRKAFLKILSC
#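 Cells plated overnight at 1500 cells/well, then exposed to library compounds with dopamine controls for 90 minutes at 37 degrees C. DiscoveRx reagent added for 30–60 minutes at room temperature; luminescence read, quantitative HTS format.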
# DRD3 agonist = D3 dopamine receptor (human) agonism; P35462; D3R DiscoveRx beta-arrestin cells, luminescence, 90 min; max activation, %; 410,000 tested, 0.58% active; AID 652048; in the data active means max activation above about 30%; further: 0% is about no effect
#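 Agonist-mode cell screen: cells plated at 1500/well and incubated overnight at 37 °C, then exposed to library compounds for 90 min at 37 °C. Detection reagent was added for 30–60 min at room temperature, and luminescence was read.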
# Akt phos inh = inhibitors of Akt phosphorylation; 360,000 tested, 0.32% active; Neuro2A IGF-stimulated pAkt S473 HTRF, 20 min; hits give low values; AID 651550; activity change, % for hits at 50 µM; in the data active means activity change below about -80%; inconclusive means mostly about -51% to -80%; further: on the % scale 0 is the no-effect control and ±100 the full control effect
#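 Neuro2A cells (4,500/well, DMEM with 0.5% FBS) were treated with compound at a single 50 µM final concentration, stimulated with 6 nM IGF for 20 min at 37 °C, and lysed. Phospho-Akt Ser473 was read by HTRF as 665/615 ratio ×10^4.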
# LDHA inh = blocks human lactate dehydrogenase A | AID 1347041 | activity change, % (values are at about 110 or 230 µM) | P00338 | purified LDHA, NADH/diaphorase-resazurin fluorescence; hits give low values | 480,000 tested, 0.15% active; in the data active means activity change below about -30%; inconclusive means mostly about -25% to -30%;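 further: plate controls were DMSO wells for no effect and wells without enzyme for full effect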
#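 Resorufin fluorescence (ex540/em590), read at 0 and 20 min after diaphorase/resazurin addition, reports the NADH left after a 5 min room-temperature reaction of 2 nM human LDH5 with 0.06 mM NADH and 0.2 mM pyruvate.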
# RGS4 inhibitor = inhibitors of human regulator of G protein signaling 4 | 390,000 tested, 0.039% active | P49798 | Transcreener GDP fluorescence polarization, RGS4-accelerated GTP hydrolysis | AID 504845 | Potency, µM (top dose mostly 114 µM), for the others: top-dose activity change, negative = inhibition, most hits filed as inhibitors; active means well fitted inhibition curve with a large enough effect; inconclusive means small, poorly fitted or top-dose-only effect; inactive means no such curve, though single readings can be large or run the other way; further: potency means the concentration at half of the fitted maximal effect; on the % scale 0 is the no-effect control and ±100 the full control effect; nearly all actives have a fitted effect of over 75% in size
# Target sequence (P49798 whole entry, looked up): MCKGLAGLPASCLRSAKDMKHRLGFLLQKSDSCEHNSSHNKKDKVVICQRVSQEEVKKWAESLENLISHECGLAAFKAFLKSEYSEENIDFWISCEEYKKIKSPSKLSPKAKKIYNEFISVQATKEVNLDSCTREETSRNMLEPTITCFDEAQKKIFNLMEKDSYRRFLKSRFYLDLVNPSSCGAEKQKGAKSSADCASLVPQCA
#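 MLSMR compounds (23 nl, pin-transferred) preincubated 10 min at room temperature with a 500nM (2x) first reagent, then RGS4 at 900nM (2x) plus Transcreener GDP mix added; fluorescence polarization (620/688 nm) read before and after 90 min at 30 °C.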
# PI4K2A inh = blocks human PI4K2A kinase activity | Q9BTU6 | AID 1346378 | 420,000 tested, 0.13% active | activity change, negative = inhibition, % at 76.9 µM | purified PI4K2A, ADP-Glo luminescence, 1 h; hits give low values; in the data active means activity change below about -50%; inconclusive means mostly about -30% to -49%;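 further: -100% = wells without enzyme as full effect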
#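 PI4K2A activity was measured by ADP-Glo luminescence: enzyme (4 ug/mL stock) and phosphatidylinositol (1.2 mM stock) in Tris pH 7.5/MgCl2/EGTA/Triton X-100 buffer were reacted with ATP (300 microM stock) for one hour at ambient temperature.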
# The depositor's hits bear a star; i = inactive; ? = inconclusive; . = not tested or not shown; + = active, no number; [ ] = remark or other dose.
SMILES,DRD3 antagonist,DRD3 agonist,Akt phos inh,LDHA inh,RGS4 inhibitor,PI4K2A inh
O=C(CCN1CCCCC1)Nc1cccc(Cl)c1,?,-10.4,i,-8.1,7.0%[11.4 µM],0.0
CC(C)c1noc(C(C)Sc2nc(-c3ccco3)nc3ccccc23)n1 (stereo not drawn),.,.,.,2.0,.,.
COc1ccc(OC2(C)CCN(Cc3ccc(-c4ccccc4)o3)C2)cc1 (stereo not drawn),-127.9*,-17.8,i,-4.2,.,2.1
CN(CC(=O)Nc1c(Cl)cccc1Cl)C(=O)c1ccc(S(=O)(=O)Nc2ccccc2)cc1,.,.,.,0.0,.,.
Cc1ccc(CNC(=O)Cc2c[nH]c3ccccc23)s1,.,.,.,5.5,.,.
Cc1ccc(/C=C/C(=O)NC2CCCCCCC2)o1,-61.3*,-18.4,i,7.9,?,-4.1
CC(C)CCn1nnnc1C(c1ccccc1)N1CCN(C)CC1 (stereo not drawn),-14.7,1.7,i,-4.9,-0.6%,-11.7
Nc1nc(-c2ccco2)c(-c2ccco2)s1,-57.7*,-12.1,i,11.5,?,-11.3
CCN(CC)CCOc1ccc2c(c1)C(=NO)c1cc(OCCN(CC)CC)ccc1-2,?,-29.5,i,-0.2,-0.1%,0.2
Cc1cc(C)n(-c2ccc(C(=O)OCC(=O)NC3CCS(=O)(=O)C3)cc2)n1 (stereo not drawn),.,.,.,-30.4*,.,.
COc1cccc2cc(C(=O)C3=C(O)C(=O)N(Cc4ccco4)C3c3cccnc3)oc12 (stereo not drawn),-8.5,-11.2,i,1.6,-41.7%,-7.4
CC(Oc1ccccc1)C(=O)NC1CCN(Cc2ccccc2)CC1 (stereo not drawn),-58.7*,-8.3,i,-2.3,-34.6%,4.9
CS(=O)(=O)N1N=C(c2cccc(O)c2)CC1c1ccco1 (stereo not drawn),.,.,.,7.3,.,.
CCn1c2c(c3cc(OCC(C)C)ccc31)CCCC2=O,-8.8,-16.1,i,5.3,-3.1%,2.5
COc1ccc(-c2oc(=O)c3cc(OC)c(OC)cc3c2C(F)(F)F)cc1,21.3,62.2*,i,-9.4,-16.3%,-2.9
COC(=O)C1=C(C)OC(N)=C(C#N)C1c1ccccc1 (stereo not drawn),17.4,0.6,i,2.3,-17.7%[56.9 µM],-6.8
O=C(Cc1ccccc1)NC1CCN(Cc2ccccc2)CC1,?,-17.3,i,-2.2,-16.1%,0.1
CC(=O)c1sc(N/N=C/c2cccc(O)c2)nc1C,-18.2,-7.2,i,-10.2,6.9%,4.1
C/C(=N\NC(=O)c1cccc(Br)c1)c1ccccn1,-52.8*,-8.1,i,2.7,-17.1%,-0.8
O=C(c1ccccc1)c1ccc(OCCCN2CCCCC2)cc1,-83.0*,-1.6,i,-18.8,-42.6%,2.7
c1ccc(C2OC3c4cccc5cccc(c45)C3N2c2ccccc2)cc1 (stereo not drawn),-59.0*,-5.0,i,10.0,-37.2%,10.5
O=C(NC1CCCCC1)N1CCCC(c2nc3ccccc3[nH]2)C1 (stereo not drawn),-125.7*,-18.1,i,-2.9,-21.9%,-10.6
COc1ccc(C(=O)N(C)CC2CCN(CCc3cccc(C(F)(F)F)c3)CC2)cc1C,-77.2*,-26.7,i,1.7,-1.8%,-0.5
Cc1cc(=O)oc2cc(OCc3ccc(C(=O)OCC(=O)NC(=O)NC(C)(C)C)cc3)ccc12,.,.,.,-6.7,.,.
Cc1ccc(C)c(OCCOc2ccc3ccc(=O)oc3c2)c1,.,.,.,4.0,.,.
SMILES,DRD3 antagonist,DRD3 agonist,Akt phos inh,LDHA inh,RGS4 inhibitor,PI4K2A inh
CC1CSc2ccc(S(=O)(=O)NC3CCN(Cc4ccccc4)CC3)cc2NC1=O (stereo not drawn),.,.,.,0.6,.,.
Nc1nccnc1C(=O)NCc1ccc(-c2ccc(F)cc2)o1,.,.,.,3.9,.,.
Cc1cccc(Cn2cnc3c(nnn3Cc3ccccc3F)c2=O)c1,3.0,56.0*,i,0.6,-13.8%,2.0
Cc1cccn2c(=O)c(C=O)c(Cl)nc12,-26.7,-25.5,i,2.9,-43.7%,-7.1
Cc1nn2c(N3CCN(c4ccccn4)CC3)cc(C(C)C)nc2c1-c1ccccc1,-55.9*,0.0,i,-15.6,24.7%,2.3
FC(F)Sc1nnc(-c2ccccc2)c2ccccc12,.,.,.,-0.8,.,.
CCCN1C(=O)c2ccc(C(=O)Nc3cc(C)ccc3O)cc2C1=O,-0.2,8.0,i,-9.5,25.0%,-55.8*
COc1cc2[nH]c(=S)n(NC(=O)c3ccccc3)c(=O)c2cc1OC,-60.8*,-29.5,.,-2.0,-10.5%,0.8
CC(C)C(=O)N1N=C(c2ccc3c(c2)OCO3)CC1c1ccc2nccnc2c1 (stereo not drawn),.,.,.,-22.2,.,.
Cc1cc(C(=O)N/N=C/c2cc([N+](=O)[O-])ccc2O)c2ccccc2n1,-64.5*,-9.5,i,3.1,-2.7%,5.8
Cc1oc(-c2ccc(Cl)cc2)nc1CS(=O)CC(=O)NCc1ccccc1Cl (stereo not drawn),.,.,.,-4.0,.,.
Cc1cccc(C)c1Nc1nnc(SCc2nc3ccccc3c(=O)[nH]2)s1,0.0,5.3,i,-4.9,14.8%,-0.2
O=S(=O)(N/N=C\c1ccc(-c2ccccc2Cl)o1)c1ccccc1,-52.3*,2.1,i,-4.8,-35.6%,-4.8
Cc1cc(=O)[nH]c(SCc2cccc(Br)c2)n1,79.9,-2.1,i,-8.8,-27.5%,-5.2
O=C(Cn1c(SCC(=O)N2CCc3ccccc3C2)nc2ccccc21)NC1CCCC1,-18.7,-2.0,i,-4.8,-6.6%,-1.4
Cc1ccccc1C(=O)N1CCN(c2oc(-c3ccccc3F)nc2C#N)CC1,.,.,.,0.0,.,.
CCCCC(c1nnnn1CCOC)N1CCN(C(=O)c2ccco2)CC1 (stereo not drawn),3.2,0.3,i,3.0,-20.6%[11.4 µM],-7.0
COCCCNC(C(=O)O)c1cn(CC(=O)O)c2ccc(OC)cc12 (stereo not drawn),.,.,.,0.6,.,.
Cc1ccc(C)c(NC(=O)CSc2c3c(nc4ccc(Cl)cc24)CCCC3)c1,.,42.5*,.,-8.3,-23.1%,-1.1
CCN(CC)CCOc1ccc(Br)cc1,-119.1*,-30.7,i,-12.0,24.7%,1.6
COc1ccc(Cn2nccc2NC(=O)c2cc(=O)c3cc(Cl)ccc3o2)cc1,.,.,.,1.2,.,.
Cc1cccc(C)c1N1CCN(C(c2cc3ccccc3o2)c2nnnn2C(C)(C)C)CC1 (stereo not drawn),-20.6,0.9,i,0.3,.,-6.9
O=C(N/N=C/c1cc(Br)ccc1O)C(=O)Nc1ccccc1OC(F)(F)C(F)F,14.0,48.5*,i,-0.4,-4.8%,0.3
c1ccc(Nc2nnc(SCc3cccc4ccccc34)s2)cc1,11.0,2.4,-113.6%*,-2.4,-20.7%,-12.7
N#Cc1ccc(COC(=O)C2CCCCC2)cc1,.,.,.,0.5,.,.

# Screening data deposited in PubChem BioAssay by National Center for Advancing Translational Sciences (NCATS).
